Consider two compounds from PubChem BioAssay AID1570 (National Center for Advancing Translational Sciences (NCATS), 2009).

For this assay, the target named is Thyroid hormone receptor beta (Homo sapiens) (UniProt P10828). Description: Concentration Response Confirmation Assay for Inhibitors of the Interaction of Thyroid Hormone Receptor and Steroid Receptor Coregulator 2, Fluorescein Fluoroprobe. The settings on record: TRbeta LBD / fluorescein-SRC2 peptide, fluorescence polarization, 5 h; series mostly up to 92.2 µM. From the text:
NIH Molecular Libraries Probe Production Network [MLPCN] NIH Chemical Genomics Center [NCGC] MLPCN Grant: DK058080 Assay Provider: R. Kip Guy, St. Jude Children's Research Hospital NCGC Assay Overview: Thyroid receptor (TR) regulates many homeostatic processes including basal metabolism, cardiovascular function, body weight, and lipid trafficking. TR modulators are potential therapeutics for obesity and hyperlipidemias but current thyroid analogs have undesirable side effects, particularly cardiac stimulation. To identify inhibitors that specifically prevent the interaction of TR with the steroid receptor coregulator 2 (SRC2), a fluorescence polarization assay was screened (Arnold et al., 2006). […] Small molecule inhibitors that block the interaction of TR and SRC2 are detected by a decrease in fluorescence polarization. […]
NCGC Assay Protocol Summary: Five uL/well 0.6 uM TRbeta and 20 nM SRC2 Fluorescein in protein buffer (20mM Tris hydrochloride, 100mM NaCl, 10% glycerol, 1mM EDTA, 0.01% NP-40, 1mM DTT, 1uM T3 and 5% DMSO) was dispensed into black solid 1536-well plates (Grenier) using a solenoid-based dispenser. […] The plates were read by an Envision (Perkin Elmer) to detect fluorescence polarization of SRC2 Fluorescein (480 nm excitation and 535 nm emission). […]

Results filed as inconclusive are left out. A call without a number means that no potency is given here. Active and inactive are the calls of the source. Calls come from the whole dose curve; as a rule, active = well fitted inhibition curve with a large enough effect; inconclusive = small, poorly fitted or top-dose-only effect, or effect the other way; inactive = flat fitted curve, though single readings scatter.

Chain of Thyroid hormone receptor beta (Homo sapiens) (P10828 whole entry, looked up, the tested form may be a part): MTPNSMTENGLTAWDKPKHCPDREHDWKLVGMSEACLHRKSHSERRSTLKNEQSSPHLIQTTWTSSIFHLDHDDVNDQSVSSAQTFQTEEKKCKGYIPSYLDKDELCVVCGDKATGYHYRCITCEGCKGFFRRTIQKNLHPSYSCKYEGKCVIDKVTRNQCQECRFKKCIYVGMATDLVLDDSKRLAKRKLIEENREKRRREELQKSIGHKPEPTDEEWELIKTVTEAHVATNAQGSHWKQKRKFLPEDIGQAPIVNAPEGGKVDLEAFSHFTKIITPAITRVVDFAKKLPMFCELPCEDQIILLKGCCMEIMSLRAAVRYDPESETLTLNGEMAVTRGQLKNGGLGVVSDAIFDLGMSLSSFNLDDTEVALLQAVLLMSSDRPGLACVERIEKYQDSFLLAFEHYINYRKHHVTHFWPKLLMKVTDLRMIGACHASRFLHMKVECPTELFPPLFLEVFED

For `COP(=S)(OC)Oc1ccc([N+](=O)[O-])cc1`, the Potency was 14.1 µM (active).
Then `CCn1nc(-c2cccs2)nc2c(=O)n(C)c(=O)nc1-2`, with “inactive”.
